Measurements from PubChem BioAssay.

These molecules were tested against Dickkopf-related protein 1 (Homo sapiens) (UniProt O94907) (assay: DKK1 binders on small-molecule microarrays, primary screen, biochemical, small-molecule microarray, 635 nm fluorescence scan (AID 1106;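 note: score merges emission near 667 nm with signal to noise over three replicate slides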)). Conditions: DKK1 binding, higher = more signal.
Dickkopf-related protein 1 (Homo sapiens), sequence (O94907 whole entry, looked up): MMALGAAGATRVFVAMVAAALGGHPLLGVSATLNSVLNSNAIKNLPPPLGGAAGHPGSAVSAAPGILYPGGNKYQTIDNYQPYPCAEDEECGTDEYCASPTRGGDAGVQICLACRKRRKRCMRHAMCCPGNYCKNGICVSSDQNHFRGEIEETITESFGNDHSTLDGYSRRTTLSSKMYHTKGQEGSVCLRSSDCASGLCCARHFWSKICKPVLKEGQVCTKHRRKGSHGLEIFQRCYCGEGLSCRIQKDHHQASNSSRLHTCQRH

**Q.** `CCOC(=O)C[C@H]1[C@H](OC(=O)c2ccc(-c3ccccc3)cc2)[C@@H](NC(=O)Cc2ccc(OC)cc2)c2cc(OCCCO)ccc2N1C(=O)c1ccc2ccccc2n1` was tested. Which composite z-score did it give?
**A.** 0.0289

**Q.** For `C=CC[C@@]1(C(=O)NCC(O)CO)N=C(c2ccc(OCCCO)cc2)O[C@@H]1c1ccccc1N=[N+]=[N-]` (some centres undefined), which composite z-score is on record?
**A.** -0.612

**Q.** `CCCCC=C[C@@H](NC(=O)c1ccco1)c1ccccc1` was tested. Which composite z-score did it give?
**A.** 0.0504

**Q.** How did the composite z-score turn out when `CC(C)(C)OC(=O)CC[C@@]1(C(=O)NCCN2CCOCC2)N=C(c2ccc(OCCCO)cc2)O[C@@H]1c1ccccc1` was run?
**A.** 0.126

**Q.** `CC(C)(C)N1CC=CC23O[C@@H]4C=CCOC(=O)[C@@H]4[C@H]2C(=O)N(CCCCCO)[C@@H]3C1=O` (some centres undefined) was tested. Which composite z-score did it give?
**A.** -0.499

**Q.** With `COc1ccc(C(O)C2C=CC3C(=O)N(c4ccccc4)C(=O)C3N2Nc2ccc([N+](=O)[O-])cc2)cc1OCc1ccccc1` (centres undefined) as the molecule, how does the composite z-score read?
**A.** -0.0143

**Q.** For `CN(C)C(=O)[C@]1(CCC(=O)OC(C)(C)C)N=C(c2ccc(OCCCO)cc2)O[C@@H]1c1ccccc1N=[N+]=[N-]`, which composite z-score is on record?
**A.** -0.394

**Q.** `O=C1OCC=C[C@H]2OC34C=CCN(c5ccc6ccccc6c5)C(=O)[C@H]3N(CCCO)C(=O)[C@@H]4[C@@H]12` (some centres undefined) was tested. Which composite z-score did it give?
**A.** -1.06

**Q.** For `COC(=O)c1c(CC[C@@H](CO)NC(=O)N[C@@H](Cc2ccccc2)Cn2cc(C3(O)CCCCC3)nn2)oc(C(C)=O)c1C(=O)OC`, which composite z-score is on record?
**A.** 0.514

**Q.** How did the composite z-score turn out when `C=CCOC(=O)[C@H]1[C@@H]2C(=O)O[C@@H](c3ccccc3)[C@@H](c3ccccc3)N2[C@@H](c2ccc(OCCOC(=O)[C@@H]3C[C@@H]4C(=O)NCC(=O)N4[C@@H]3c3ccc(O)cc3)cc2)[C@]12C(=O)Nc1ccccc12` was run?
**A.** 0.535

**Q.** With `[N-]=[N+]=NCc1ccccc1[C@H]1OC(c2ccc(OCCCO)cc2)=N[C@@]1(CCS(=O)(=O)c1ccccc1)C(=O)N1CCOCC1` as the molecule, how does the composite z-score read?
**A.** -0.0445

**Q.** With `N[C@@H](Cc1ccccc1)Cn1cc(-c2ccccc2)nn1` as the molecule, how does the composite z-score read?
**A.** -0.328

**Q.** `CC(C)CNC(=O)[C@@]1(c2ccc([N+](=O)[O-])cc2)CC(=O)N(CC23CC4CC(CC(C4)C2)C3)[C@@H]1c1ccc(CO)cc1I` was tested. Which composite z-score did it give?
**A.** 0.808

**Q.** With `O=C(CCN1CCOCC1)c1cccc(O)c1` as the molecule, how does the composite z-score read?
**A.** 1.8

**Q.** Which composite z-score does the source give for `COC(=O)C(CC#Cc1ccc2c(c1)[C@]1(C(=O)N2)[C@H](c2ccc(OCCO)cc2)N2[C@H](c3ccccc3)[C@H](c3ccccc3)OC(=O)[C@H]2[C@@H]1C(=O)NC[C@H](O)c1ccccc1)C(=O)OC` here?
**A.** 0.271

**Q.** Which composite z-score does the source give for `C#CCN(C(/C=C/c1ccccc1)CO)C(C(=O)O)c1ccccc1` (centres undefined) here?
**A.** 0.122

**Q.** How did the composite z-score turn out when `COc1ccc(C(=O)Nc2cccc(CN3C(=O)[C@@]4(O[C@@H](CCn5cc(CCO)nn5)[C@H]([Si](C)(C)c5ccc(OC)cc5)[C@H]4C)c4ccccc43)c2)cc1` was run?
**A.** 0.851

**Q.** For `O=C(CS)NCCCCCCNC(=O)[C@@H]1C[C@@H]2C(=O)N3CCC[C@H]3C(=O)N2[C@@H]1c1ccc(O)cc1`, which composite z-score is on record?
**A.** 0.17

**Q.** `CCCNC(=O)[C@@]1(c2ccc([N+](=O)[O-])cc2)CC(=O)N(CC23CC4CC(CC(C4)C2)C3)[C@@H]1c1ccc(CO)cc1` was tested. Which composite z-score did it give?
**A.** 0.138

**Q.** For `CC(C)c1ccc(NN2C(C(O)c3c(F)cccc3Cl)C=CC3C(=O)N(c4ccccc4)C(=O)C32)cc1` (centres undefined), which composite z-score is on record?
**A.** -0.247

**Q.** Which composite z-score does the source give for `COc1ccc([Si](C)(C)[C@@H]2[C@@H](CCn3cc([C@H](O)c4ccccc4)nn3)O[C@]3(C(=O)N(Cc4ccc(N5C(=O)c6cccc7cccc5c67)cc4)c4ccccc43)[C@H]2C)cc1` here?
**A.** -0.795

**Q.** `[N-]=[N+]=Nc1ccccc1C[C@]1(C(=O)NCCN2CCOCC2)N=C(c2ccc(OCCCO)cc2)O[C@H]1c1ccccc1` was tested. Which composite z-score did it give?
**A.** -0.019

**Q.** `COC(=O)C[C@@H]1C[C@H](C)[C@]2(O1)C(=O)N(Cc1ccccc1)c1ccc(NC(C)=O)cc12` was tested. Which composite z-score did it give?
**A.** 0.355

**Q.** Which composite z-score does the source give for `Cc1ccc([C@H]2C(C(=O)O)=C[C@@H](C)N2S(=O)(=O)c2ccc(C)cc2)cc1` here?
**A.** -1.13

**Q.** Which composite z-score does the source give for `O=C1O[C@H](c2ccccc2)[C@H](c2ccccc2)N2[C@H]1[C@@H](C(=O)O)[C@]1(C(=O)Nc3ccc(C#CC4=CCCCC4)cc31)[C@H]2c1ccc(OCCO)cc1` here?
**A.** 0.765

**Q.** With `C=CC(=C)C1=CCO[C@@H]1[C@H]1CCCN1S(=O)(=O)c1ccccc1[N+](=O)[O-]` as the molecule, how does the composite z-score read?
**A.** 0.797

**Q.** For `CCC(CC)C(O)C1C=CC2C(=O)N(c3ccccc3)C(=O)C2N1Nc1ccc(C#N)cc1` (centres undefined), which composite z-score is on record?
**A.** -0.197

**Q.** How did the composite z-score turn out when `CC(C)N1C(=O)c2ccccc2[C@@H](C(=O)NCCCN(C)C)[C@@H]1c1ccc(CO)cc1` was run?
**A.** -1.25

**Q.** How did the composite z-score turn out when `COC(=O)[C@@]1(Cc2ccc(F)cc2)[C@H]2c3cc(C(=O)N4CCCC4)n(Cc4cccc5ccccc45)c3C[C@H]2CN1C(=O)c1ccccc1` was run?
**A.** -0.538
